# Measured values as given in PubChem BioAssay AID1851 (National Center for Advancing Translational Sciences (NCATS), 2009).
# The campaign covered roughly 16,000 compounds. About 5,700 (36%) were called active. Inconclusive results (about 24%) are left out. The list shows a part of the results. A number with no mark means an inactive call. The call rests on the fitted dose curve; in most records, active means well fitted curve in the direction sought with a large enough effect; inconclusive means small, poorly fitted or top-dose-only effect, or effect the other way; inactive means no such curve, though single readings can be large or run the other way.
# Target: Cytochrome P450 1A2 (Homo sapiens) (UniProt P05177)
# Experiment: Cytochrome panel assay with activity outcomes
# Settings: recombinant CYP, pro-luciferin dealkylation, luminescence, p450-cyp1a2; series mostly up to 57.1 µM
# On the % scale 0 is the no-effect control and ±100 the full control effect.
# Chain of Cytochrome P450 1A2 (Homo sapiens) (P05177 whole entry, looked up): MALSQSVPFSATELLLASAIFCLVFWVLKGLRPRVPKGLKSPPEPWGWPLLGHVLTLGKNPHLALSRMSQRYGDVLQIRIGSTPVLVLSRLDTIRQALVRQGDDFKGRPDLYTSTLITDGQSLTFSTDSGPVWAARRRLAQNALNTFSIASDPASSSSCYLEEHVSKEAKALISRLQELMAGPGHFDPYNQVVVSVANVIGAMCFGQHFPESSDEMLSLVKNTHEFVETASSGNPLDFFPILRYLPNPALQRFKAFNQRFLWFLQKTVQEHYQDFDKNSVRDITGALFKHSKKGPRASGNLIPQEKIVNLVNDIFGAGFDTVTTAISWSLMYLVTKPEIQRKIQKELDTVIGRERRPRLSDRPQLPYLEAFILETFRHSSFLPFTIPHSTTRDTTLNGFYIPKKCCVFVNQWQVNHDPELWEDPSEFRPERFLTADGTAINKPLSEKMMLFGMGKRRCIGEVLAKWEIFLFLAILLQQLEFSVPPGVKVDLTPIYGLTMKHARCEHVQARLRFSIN
Compound,AC50,"activity, negative = inhibition"
C[C@@H](CN(C)C)CN1c2ccccc2CCc2ccccc21,inactive,–
CCOC(=O)CN(C(=O)CCC(=O)Nc1cc(C)on1)C(C(=O)NC1CCCC1)c1cccnc1 (centres undefined),inactive,–
CCN(CC)CCC(=O)Nc1ccc2c(c1)N(C(=O)CN(CC)CC)c1ccccc1CC2,inactive,–
COc1ccc(C(=O)NC(C)c2cc(OC)c(OC)cc2Br)cc1 (centres undefined),14.1 µM (active),–
CC(=O)Nc1ccc(OCC(O)Cn2c3ccccc3c3ccccc32)c(C)c1 (centres undefined),2.82 µM (active),–
COC(=O)Nc1nc2ccc(SC(C)C)cc2[nH]1,0.501 µM (active),–
CCN1CCN(C(=O)CCc2nc3ccccc3c(=O)[nH]2)CC1,inactive,–
Cc1ccc2nc(NC(=O)CSc3nc4c(c(=O)n3C)SC(C)C4)sc2c1 (centres undefined),5.01 µM (active),–
COc1ccc(CNn2c(C)nc3ccccc3c2=O)cc1,12.6 µM (active),–
CCCCOC(=O)C1=C(C)Nc2ncnn2C1c1cc(OC)ccc1OC (centres undefined),inactive,–
COC(=O)c1ccc(NC(=S)NC2CCCCC2)cc1,14.1 µM (active),–
CCNc1ncc2nc(-c3cn(C)c4ccccc34)c(=O)n(Cc3cccs3)c2n1,6.31 µM (active),–
N#CC(c1ccc(Cl)cc1)(c1ncc(C(F)(F)F)cc1Cl)N1CCOCC1 (centres undefined),inactive,–
CCc1cccc(C)c1NC(=O)CSc1nc2ccc(N3C(=O)c4ccccc4C3=O)cc2s1,inactive,–
CCc1nnc(NC(=O)CSc2nc(C3CCCCC3)nc3ccccc23)s1,inactive,–
NS(=O)(=O)c1cccc2c1c([N+](=O)[O-])cc1nc(O)c(O)nc12,inactive,–
CCC(C)(C(=O)NC1CCCC1)N(Cc1ccco1)C(=O)c1ccccn1 (centres undefined),inactive,–
Cc1ccc(C2(C)NC(=O)N(CC(=O)Nc3cc(C)on3)C2=O)cc1 (centres undefined),inactive,–
Cc1cc(N)n(-c2ccc3ccccc3c2)n1,2 µM (active),–
CC(=O)NCCNc1nc(-c2ccccc2C(F)(F)F)nc2ccccc12,15.8 µM (active),–
CCCn1cnc2c1c(=O)n(CCCCC(C)=O)c(=O)n2C,12.6 µM (active),–
CCc1c(O)nc(SCC(=O)NC(C)(C)C)n(-c2ccccc2)c1=O,inactive,–
C1CCC(N=C(NC23CC4CC(CC(C4)C2)C3)N2CCOCC2)CC1,inactive,–
Nc1nc2c(ncn2COCCO)c(=O)[nH]1,inactive,–

Compound,AC50,"activity, negative = inhibition"
CC(=O)Nc1nc2ccccc2n1Cc1ccccc1,14.1 µM (active),–
O=C(NC(Cc1ccccc1)C(=O)O)/C(=C\c1ccco1)NC(=O)c1ccc(Br)cc1 (centres undefined),inactive,–
COc1ccc2c(c1)c(CC(=O)OCC(=O)O)c(C)n2C(=O)c1ccc(Cl)cc1,–,-15.1% [at 25.6 µM]
Cc1noc(C)c1C(=O)N1CCC[C@@]2(CCN(Cc3nccs3)C2)C1,inactive,–
COc1ccc(C2C(=O)N(CCc3ccccc3)CC(=O)N2C2CCCC2)cc1 (centres undefined),inactive,–
CCCCCn1c(SCc2ccncc2)nc2cc(C(=O)NCc3ccco3)ccc2c1=O,4.47 µM (active),–
COC(=O)C/C=C\[C@@H](C)[C@@H](/C=N\O[C@@H](C)c1cn([C@H]2COC[C@H]2O)nn1)OC,–,9.97% [at 11.4 µM]
O=C(C/C=N/OCc1ccc(F)cc1Cl)c1cnc(-c2ccccc2)s1,1.78 µM (active),–
COc1cccc(/C=c2/s/c(=C(\C#N)C(=O)N3CCOCC3)n(-c3ccccc3)c2=O)c1,inactive,–
c1cncc(CNc2ncncc2-c2ccc3c(c2)OCO3)c1,0.398 µM (active),–
C=CC[C@@H]1C=C[C@H](O/N=C(\C)CCN2CCc3nc(-c4ccccc4)c(-c4ccccc4)cc3C2)[C@H](CO)O1,–,5.54% [at 11.4 µM]
CNC(=O)/C=C1\NC(C)(C)Cc2c1ccc1ccccc21,6.31 µM (active),–
COCCn1c(=O)c(-c2ccccc2)nc2cncnc21,0.794 µM (active),–
CS(=O)(=O)N(CC(=O)Nc1c(F)cccc1F)c1ccc(C23CC4CC(CC(C4)C2)C3)cc1,inactive,–
Cc1cccc(Cc2c(C)nc3nc(SCC(=O)NCc4ccco4)nn3c2C)c1,inactive,–
CN[C@]1(C)[C@H]2CC[C@@H](C2)C1(C)C,inactive,–
COc1cc(CNCCc2c[nH]c3ccccc23)ccc1OCc1ccccc1F,25.1 µM (active),–
CC(=O)Nc1ccnc(-c2cccnc2)n1,2.51 µM (active),–
Cc1c(NC(=O)CSc2nnnn2C)c(=O)n(-c2ccccc2)n1C,inactive,–
COCCNc1ccnc(-c2ccccc2CN(C)C)n1,5.01 µM (active),–
Cc1ccc(N(C(C)C(=O)Nc2cc(Cl)ccc2Oc2ccccc2)S(C)(=O)=O)cc1 (centres undefined),inactive,–
O=S(=O)(NCc1cc(-c2ccccc2Cl)no1)c1ccc(Cl)cc1,1 µM (active),–
N[C@@H](Cc1ccnnc1)C(=O)O,–,-10.6% [at 2.29 µM]
CCNC(=O)C1CC(=O)OC12CCCCC2 (centres undefined),inactive,–

Compound,AC50,"activity, negative = inhibition"
c1ccc(Nc2ncncc2-c2ccoc2)cc1,1 µM (active),–
Cc1n[nH]c(C)c1N=Nc1cc(Cl)ccc1Cl,0.178 µM (active),–
COc1ccc(-n2c(CNC(=O)c3cc(OC)c(OC)c(OC)c3)n[nH]c2=S)cc1,inactive,–
COC(=O)[C@@]1(Cc2ccccc2)[C@H]2c3cc(C(=O)N4CCCC4)n(Cc4cc(F)cc5c4OCOC5)c3C[C@H]2CN1C(=O)c1ccccc1,inactive,–
O=C1c2ccccc2NC(c2ccc(F)cc2)N1Cc1ccco1 (centres undefined),25.1 µM (active),–
Cc1ccc(OCC(=O)NNC(=O)CCC(=O)NCc2ccccc2)cc1,inactive,–
Cc1ccc(CS(=O)(=O)CCC(=O)NCCN2CCCC2)cc1,inactive,–
O=C(CN1CCN(CC(=O)Nc2ccccc2Cl)CC1)Nc1ccc2c(c1)OCCO2,inactive,–
COc1ccccc1CNC(=O)CSc1nc2nc(C)cc(C)n2n1,inactive,–
COc1ccccc1NC(=O)c1sc2ncn(Cc3ccccc3C)c(=O)c2c1C,3.16 µM (active),–
CCOc1cccc(NC(=O)CSc2nc(C)c3c(c2C#N)CCCC3)c1,inactive,–
CCOc1ccc(/C(O)=C2\C(=O)C(=O)N(CCOCCO)C2c2ccccc2OC)cc1 (centres undefined),inactive,–
O=C(CCc1nc(-c2ccccc2)no1)NCCc1ccccc1,2.82 µM (active),–
CN(C)C(=O)c1ccc(-c2cncnc2NCCN2CCOCC2)cc1,inactive,–
CCCN1C(=O)C(NC(C)=O)c2cc(OC)ccc21 (centres undefined),7.08 µM (active),–
O=C(NNS(=O)(=O)c1ccc(Cl)cc1)c1cnn(-c2ccccc2)c1-n1cccc1,17.8 µM (active),–
CCn1c(SC)nnc1C1CCN(S(=O)(=O)c2ccc(OC)cc2)CC1,inactive,–
C[N+]1(C)C[C@@H](O)C[C@@H]1C(=O)[O-],inactive,–
CC(C)NNC(=O)c1ccncc1,inactive,–
COc1cc(C)cc(OC)c1/C=C\C(=O)O,–,-6.92% [at 11.4 µM]
C/C(=N\[N+](C)(C)C)c1ccc(C)c(C)c1,–,-16.9% [at 2.29 µM]
O=C1OCCC1Sc1nnnn1-c1ccccc1 (centres undefined),inactive,–
O=C(Nc1ccc(N2CCCCC2)cc1)c1cncc(Br)c1,4.47 µM (active),–
O=C(/C=C\C=C/c1ccc2c(c1)OCO2)N1CCCCC1,3.16 µM (active),–

Compound,AC50,"activity, negative = inhibition"
Cc1ccnc(NS(=O)(=O)c2ccc(NC(=O)C3CCCNC3=O)cc2)n1 (centres undefined),inactive,–
O=C(O)c1cc(C(=O)C(=O)c2cc(C(=O)O)c(O)c3ccccc23)c2ccccc2c1O,–,-6.52% [at 11.4 µM]
CCCC(=O)Nc1cccc(Oc2nc(C)cc(C)c2C#N)c1,5.01 µM (active),–
O=C1OCC(c2ccccc2)=C1c1ccc(S(=O)(=O)N2CCOCC2)s1,25.1 µM (active),–
COCCn1c(=O)c(-c2ccc(Cl)cc2)nc2cnc(OC)nc21,0.398 µM (active),–
CC(=O)c1ccc(OC(=O)C2c3ccccc3Oc3ccccc32)cc1,4.47 µM (active),–
C=CCSc1nc(NC)c2sccc2n1,1 µM (active),–
CN1CCCC1CCNC1C2CC3CC(C2)CC1C3 (centres undefined),inactive,–
COc1ccc(N(CC(=O)N/N=C/c2cccs2)S(=O)(=O)c2ccc(OC)c(OC)c2)cc1,inactive,–
Cc1nc(SCc2cccc(Oc3ccccc3)c2)n[nH]1,17.8 µM (active),–
CCCNC(=O)OC[C@@H]1O[C@H](CCO/N=C2\c3cc(OC)ccc3O[C@H](c3cccc(OC)c3)[C@H]2O)C=C[C@@H]1Oc1ccc(OC)cc1,–,-14.6% [at 11.4 µM]
CCCNC(=O)N1CCC(C(=O)c2ccc(F)cc2)CC1,inactive,–
O=C1NC(=S)N/C1=C/c1cccc([N+](=O)[O-])c1O,inactive,–
CC1(C)Cc2c(ccc3ccccc23)C(=O)N1,3.55 µM (active),–
Cc1cc2c(ncn2Cc2ccccc2)c([N+](=O)[O-])c1C,5.62 µM (active),–
O=C(OC(C(=O)O)C(OC(=O)c1ccccc1)C(=O)NCc1ccccc1)c1ccccc1 (centres undefined),inactive,–
Cn1c([N+](=O)[O-])cnc1COC(N)=O,inactive,–
Cc1cc(C)c(C#N)c(Oc2ccccc2)n1,3.16 µM (active),–
CCn1c(SCC(=O)NC2CCCCC2)nc2c(c1=O)SC(C)C2 (centres undefined),14.1 µM (active),–
CCCOc1ccc(C(=O)OCCN(CC)CC)cc1N,5.01 µM (active),–
COC(=O)c1[nH]c2ccc(Br)cc2c1NC(=O)CN1CCCc2ccccc21,5.01 µM (active),–
Cc1ccccc1-c1nccc(NCc2cccnc2)n1,0.2 µM (active),–
